The text below walks through data of publication PMC5540273 (PLoS ONE, 2017).

Holding throughout (conditions): concentration: 1 μM, replicates: in singlicate; n = 1
For assay [1], the system named is RIOK1.
Assay [2] relates to RIOK2.
Assay [3] deals with RIOK3.
For assay [4], the system named is RIPK1.
In assay [5] the test system is RIPK2.
Assay [6] has as its system RIPK4.
Assay [7] deals with RIPK5.
The test system of assay [8] is ROCK1.
Assay [9] concerns ROCK2.
Assay [10] has as its system ROS1.
Assay [11] deals with RPS6KA4(Kin.Dom.1-N-terminal).
Assay [12] deals with RPS6KA4(Kin.Dom.2-C-terminal).
The subject of assay [13] is RPS6KA5(Kin.Dom.1-N-terminal).
Assay [14] deals with RPS6KA5(Kin.Dom.2-C-terminal).
Assay [15] relates to T1, RSK1(Kin.Dom.1-N-terminal).
T1 construct: gene RPS6KA1

Assay [16] deals with T2, RSK1(Kin.Dom.2-C-terminal).
T2 construct: gene RPS6KA1

The subject of assay [17] is T3, RSK2(Kin.Dom.1-N-terminal).
T3 construct: gene RPS6KA3

For assay [18], the system named is T4, RSK2(Kin.Dom.2-C-terminal).
T4 construct: gene RPS6KA3

Assay [19] deals with T5, RSK3(Kin.Dom.1-N-terminal).
T5 construct: gene RPS6KA2

The test system of assay [20] is T6, RSK3(Kin.Dom.2-C-terminal).
T6 construct: gene RPS6KA2
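Note: KINOMEscan kinase panel screen.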

`Cc1ccc(Nc2ccnc(Nc3ccc(C)c(F)c3)n2)cc1O.Cl` [GW582868]: the “%Inh” value in [1] came out at 19%; in assay [2], 2%; in assay [3] it was 4%; in assay [4] it was 1%; in assay [5], 55%; in assay [6], 13%. For the same molecule, the “%Inh” value is listed as 0% in [7]; 22% in assay [8]; 16% in [9]; 33% in assay [10]; 0% in [11]; 0% in assay [12]. Also, the “%Inh” value in [13] stood at 0%; in assay [14], 21%; in assay [15], 0%; in assay [16], 0%; in assay [17], 0%; in [18], 0%. In addition, the “%Inh” value was 9% in [19] and 0% in assay [20].

Take `Nc1ncc(-c2ccc3nccc(-c4ccncc4)c3c2)cc1S(=O)(=O)N1CCCCC1` [GSK1693850]: the “%Inh” value was 30% in assay [1]; 89% in [2]; 41% in assay [3]; 31% in assay [4]; 22% in assay [5]; 5% in assay [6]. Moreover, the “%Inh” value stood at 25% in assay [7]; 11% in [8]; 13% in assay [9]; 43% in assay [10]; 0% in assay [11]; 0% in assay [12]. Also, the “%Inh” value in [13] amounted to 9%; in assay [14], 17%; in assay [15], 0%; in [16], 37%; in [17] it was 0%; in assay [18], 0%. Further, the “%Inh” value worked out at 17% in assay [19] and 24% in assay [20].

As to `CSc1ccc(NC2=C(c3ccc(Cl)cc3)C(=O)NC2=O)cc1` [SB-317658], the “%Inh” value in assay [1] was 3%; in [2] it was 0%; in assay [3], 20%; in [4], 0%; in assay [5] it was 0%; in [6] it was 16%. Besides, the “%Inh” value turned out to be 7% in [7]; 38% in assay [8]; 0% in assay [9]; 3% in assay [10]; 28% in [11]; 0% in [12]. Besides, the “%Inh” value in [13] turned out to be 2%; in assay [14], 30%; in assay [15], 6%; in [16] it was 0%; in assay [17] it was 11%; in assay [18] it was 0%. For the same molecule, the “%Inh” value in assay [19] and in [20] was 0% throughout.

`Cc1ccc(NC(=O)c2ccnc(N3CCCCC3)c2)cc1-c1ccc(C(=O)NCC2CC2)cc1` [GW775610]: the “%Inh” value in assay [1] came out at 50%; in assay [2], 0%; in assay [3] it was 35%; in assay [4], 43%; in [5], 0%; in assay [6] it was 36%. In addition, the “%Inh” value in assay [7] is listed as 0%; in assay [8], 25%; in assay [9] it was 7%; in assay [10], 10%; in assay [11] it was 0%; in [12], 0%. Besides, the “%Inh” value in [13] was determined as 0%; in assay [14], 0%; in assay [15], 0%; in assay [16], 100%; in assay [17], 0%; in assay [18] it was 0%. Moreover, the “%Inh” value in assay [19] worked out at 16%; in assay [20], 15%.
